Screening data as filed in PubChem BioAssay.
Most compounds without a hit are left out; they make up all but 1.5% or so of the library.
Casp1 inh – allosteric or competitive inhibitors of human caspase-1 | Caspase-1 enzyme, Ac-WEHD-AFC fluorogenic rate | Potency, µM (top dose mostly 57.5 µM), hits mostly inhibitors | actives 0.03% (n = 75,000) | AID 900
Caspase-7 inhib – allosteric or competitive inhibitors of human caspase-7. AID 889. recombinant caspase-7, Ac-DEVD-AFC fluorescence rate. P55210. actives 0.02% (n = 75,000). Potency, µM (doses to about 57.5 µM), hits mostly inhibitors; active means well fitted inhibition curve with a large enough effect in the main read-out, with a control signal flat, not every such curve was filed as active; inconclusive means small, poorly fitted or top-dose-only effect, or a change in a side signal
BRCT inh green – BRCA1 BRCT-phosphoprotein interaction inhibition | P38398 | BRCA1 BRCT-phosphopeptide binding, green fluorescence polarization | Potency, µM (highest dose often 76.9 µM), most hits filed as inhibitors | actives 0.05% (n = 75,000) | AID 875
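Fluorescence polarization: His-tagged BRCT (~35 kDa BRCA1 C-terminus, 250 nM) bound to 100 nM fluorescein-labeled phosphorylated 10-aa BACH1 peptide, pH 7.3 phosphate buffer with DTT and Tween 20. Compounds incubated 12 min at room temperature; inhibition read as lowered polarization.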
USP2a inhib – USP2a (human) protease inhibition; actives 0.1% (n = 60,000); Potency, µM (titrated, usually from 38.3 µM), actives largely listed as inhibitors; O75604; USP2a enzymatic assay, qHTS inhibition; further: nearly all actives have a fitted effect of over 60% in size
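Coupled readout: USP2-cleaved Ub-PLA2 (20nM final) turns over NBD C6-HPC (20uM final), Ex 460nm/Em 535nm after 2.5 h, time-zero read flagging artifacts. Enzyme (20nM final, pH 8.0 Tris) given 30 min RT with compound first; NEM defines full inhibition.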
BRCT PPI red – inhibitors of human BRCA1 BRCT-phosphoprotein interaction (red fluorophore). P38398. BRCT-phosphopeptide binding, red fluorescence polarization. Potency, µM (doses to about 76.9 µM), actives largely listed as inhibitors. actives 0.03% (n = 75,000). AID 892
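Fluorescence polarization: 100 nM His-tagged BRCA1 BRCT with 100 nM TAMRA-labelled phospho-BACH1 decapeptide, phosphate buffer pH 7.3 with 150 mM NaCl, DTT, 0.01% Tween 20; 12 min RT. Binding inhibition seen as FP decrease.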
ALOX15 inhib – 15-hLO (ALOX15) enzyme inhibition; P16050; purified 15hLO-1, xylenol orange hydroperoxide absorbance; Potency, µM (top dose mostly 57.1 µM), hits mostly inhibitors; actives 1.4% (n = 74,000); AID 887; further: nearly all actives have a fitted effect of over 55% in size
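Purified human 15hLO-1 (40 nM final) in 25 mM Hepes pH 7.5, 0.01% Triton X-100 was preincubated with compound 15 min at room temperature, then reacted 6 min with 50 uM arachidonic acid; hydroperoxide detected by Fe-XO, 573/405 nm absorbance ratio.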
Each line names hits and unclear results; the compound was inactive in the other large screens. Unless noted, the call rests on the fitted dose curve; in most records, active means well fitted curve in the direction sought with a large enough effect; inconclusive means small, poorly fitted or top-dose-only effect, or another doubt; inactive means no such curve, though single readings can be large; an effect the other way counts as inactive or inconclusive.

Oc1ccccc1NCC(O)Cn1ccc2ccccc21 (configuration not stated)	ALOX15 inhib 6.31µM
COC1=Cc2c(ccc3ccc(=O)oc23)OC1(C)C	ALOX15 inhib 31.6µM
O=C1C=CC2(OCCCO2)C(Br)=C1	none (no result: USP2a inhib)
C[Si](C)(C)Cl	none (no result: USP2a inhib)
O=c1c(-c2cc(O)c(O)c(O)c2)coc2cc(O)c(O)c(O)c12	ALOX15 inhib 10µM
O=C1CC(C(F)(F)C(F)(F)C(F)(F)C(F)F)=Nc2ccccc2N1	none
CC(=O)N1CCN(c2ccc(NCc3ccc(C)cc3)cc2)CC1	ALOX15 inhib 12.6µM
O=Nc1c(-c2c(O)[nH]c3cc(Br)ccc23)[nH]c2ccccc12	USP2a inhib 12.6µM
C[N+]1(C)CC[C@@H](OC(=O)[C@@](O)(c2ccccc2)C2CCCC2)C1	none
Nc1ccc(N2CCCCC2)cc1N1CCCCC1	ALOX15 inhib inconclusive (no result: USP2a inhib)
Cc1cnc(CNc2nc(-c3ccccc3C)nc3ccccc23)cn1	none
c1csc(CNc2ccnc(-c3ccoc3)n2)c1	ALOX15 inhib 20µM
CCCCn1c(SCC(=O)NC(=O)NCc2ccco2)nc2cc(S(N)(=O)=O)ccc21	ALOX15 inhib 10µM
COc1ccccc1-c1nc(NCc2cnc(C)cn2)c2ccccc2n1	ALOX15 inhib 16µM
Cc1ccc(C2C3=C(CC(C)(C)CC3=O)Nc3[nH]c(=S)[nH]c(=O)c32)cc1 (configuration not stated)	USP2a inhib inconclusive, ALOX15 inhib 20µM
C/C(CCC(=O)OC[C@@H]1O[C@H](C#Cc2ccccc2)C=C[C@@H]1Oc1ccc(C)cc1)=N/O[C@@H](C)CN1CCCc2nc(C)c(C)cc21	none (no result: USP2a inhib)
CC(=O)Nc1cc(-c2ccccc2)ccc1O	none
N#Cc1c(N)nc(SCc2ccccc2)c(C#N)c1-c1ccco1	ALOX15 inhib inconclusive
COc1ccc([C@@H]2[C@H]3CN(C(C)=O)CC=C3C(C#N)=C(N)C2(C#N)C#N)c2ccccc12	ALOX15 inhib 12.6µM
NS(=O)(=O)c1ccc(N=Nc2ccc[nH]c2=O)cc1	ALOX15 inhib 3.16µM (no result: USP2a inhib)
Nc1nc2c(s1)CCc1c-2cnn1-c1ccccc1	Casp1 inh inconclusive, ALOX15 inhib 2.5µM
Cc1ccc(-c2cc(-c3ccc4c(c3)OCO4)c(C#N)c(N)n2)o1	Casp1 inh inconclusive, ALOX15 inhib 10µM
CC1(C)[C@@H]2CC[C@@](C)(C2)[C@H]1OC(=O)c1ccccc1C(=O)O	none (no result: USP2a inhib)
COc1ccc(-c2coc3cc(O)cc(O)c3c2=O)cc1	none
CCOC(=O)CCN1C(=O)[C@H]2[C@H]3[C@H](O)[C@H](O)C/C(=N/NC(=O)OCc4ccccc4)[C@H]3CC[C@@H]2C1=O	none (no result: USP2a inhib)
Cc1nn2cc(-c3ccccc3)nc2s1	ALOX15 inhib 25.1µM
CC(C)CNC1=CC(=O)CC(c2ccco2)C1 (configuration not stated)	ALOX15 inhib 10µM
COc1cccc(-c2nc(NCc3ccccc3)c3ccccc3n2)c1	none
Oc1cc(O)cc(/C=C\c2ccc(O)c(O)c2)c1	Casp1 inh inconclusive, ALOX15 inhib 0.794µM
O=c1c2c([nH]c3ccc(Br)cc13)CCCC2	none
COc1ccccc1CNc1nc(-c2ccc(N(C)C)cc2)nc2ccccc12	ALOX15 inhib 20µM
NC(Cc1ccccc1)=NCC(=O)O	none (no result: USP2a inhib)
O=C(Nc1cccs1)NC1CCCC1	ALOX15 inhib 12.6µM
Cc1cccc2cc(CN(CCCO)C(=O)Nc3cccc(Cl)c3)c(=O)[nH]c12	ALOX15 inhib 20µM
COCC(C)NC(=O)NC1(C(F)(F)F)Oc2ccc(Cl)cc2O1 (configuration not stated)	none
CCCCCCC#CC1C=CC(Oc2ccc(C=O)cc2)C(CO)O1 (configuration not stated)	none (no result: USP2a inhib)
CCCCCC[C@@H]([C@@H](C)O)n1cnc2c(N)ncnc21	ALOX15 inhib 13µM (no result: USP2a inhib)
O=C(NCc1ccco1)c1cc2ccccc2o1	ALOX15 inhib 20µM
Nc1ccc(C2CCCc3nonc32)c2nonc12 (configuration not stated)	Casp1 inh inconclusive, ALOX15 inhib 7.9µM
Cc1ccc2c(c1)-c1c(ssc1=S)C(C)(C)N2C(=O)CSc1nncn1C	ALOX15 inhib 15.8µM
CC1=c2c(oc3cc(O)c(Nc4c(C)cc(O)cc4O)c(C)c23)=CC(=O)C1=Nc1c(C)cc(O)cc1O	BRCT PPI red inconclusive, ALOX15 inhib inconclusive (no result: USP2a inhib)
CCOC(=O)c1oc2ccccc2c1CSc1nnnn1-c1ccc(C)cc1	ALOX15 inhib 1µM
Cc1csc(SCC(=O)c2ccc(S(=O)(=O)N3CCOCC3)cc2)n1	ALOX15 inhib 20µM
CC1CCCO1 (configuration not stated)	none (no result: USP2a inhib)
Clc1ccc(Cl)c(-c2nn3c(COc4ccccc4)nnc3s2)c1	ALOX15 inhib 10µM
CO[C@H]1COC(=O)C/C=C\[C@H](C)COC(=O)[C@@H](C)NC(=O)C/C=C\[C@@H]1C	none (no result: USP2a inhib)
Cc1cccc(CNc2ccnc(-c3ccccc3Cl)n2)c1	none
Nc1nc(Cl)nc2c1ncn2[C@@H]1O[C@@H](CO)[C@@H](O)[C@H]1O	none
CCc1cc(C(=O)COc2ccccc2F)c(O)cc1O	ALOX15 inhib 12.6µM
C=C(C)CSc1nc(N)c(C#N)c(-c2ccc(C)cc2)c1C#N	ALOX15 inhib 32µM
CCCCNc1nc(C)nc2c1nc(-c1ccccc1)n2CCN1CCCCC1	ALOX15 inhib 13µM (no result: USP2a inhib)
O=C(NCCC1=CCCCC1)C1CCCN(S(=O)(=O)c2cccnc2)C1 (configuration not stated)	none (no result: USP2a inhib)
C=CC[C@@H]1C=C[C@H](O/N=C2\c3cc(OC)ccc3O[C@H](c3cccc(OC)c3)[C@H]2O)[C@H](CO)O1	none (no result: USP2a inhib)
CCOC(=O)CSc1nc2c(c(-c3ccc(C)o3)c1C#N)CCCC2	ALOX15 inhib inconclusive
CCOC(=O)c1nn(-c2ccccc2)c(C(=O)OCC)c1N	none
CCc1cc(C(=O)Cc2ccc(F)cc2)c(O)cc1O	ALOX15 inhib inconclusive
CO[C@H]1COC(=O)[C@@H](CCSC)NC(=O)C/C=C\[C@@H](C)[C@H](OC)COC(=O)[C@@H](OCc2ccccc2)/C=C\[C@@H]1C	none (no result: USP2a inhib)
CC(C)NC(=O)Nc1cccs1	none (no result: USP2a inhib)
Cn1ccnc1C[C@@](C)(O)c1ccccc1	none (no result: USP2a inhib)
CC(=O)[C@@H]1[C@@H]2C(=O)N(c3ccc(F)c(Cl)c3)C(=O)[C@@H]2C2c3ccccc3C=CN21 (some centres not stated)	Casp1 inh 31.6µM, Caspase-7 inhib inconclusive, ALOX15 inhib inconclusive
